# Screening results from PubChem.
# Hits are enriched below; roughly 4.1% of the tested compounds scored in any of these assays.
# CD11b adhes enh: enhancers of human CD11b/CD18 binding to fibrinogen | P05107+P11215 | K562 CD11b/CD18 adhesion to fibrinogen, ATPlite luminescence | activation, % at 10 µM | 0.07% of 93,000 active;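 active = 10 µM primary screen giving 50% or more activity, confirmed by 40% or more on retest at that dose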
# Pyk2 oligo antag: Pyk2 (human) oligomerization antagonism. 0.83% of 99,000 active. z-score (the deposit names both 25 µM and 10 µM). Q14289. Q293 cells, Pyk2 FERM NanoBiT luminescence; hits give low values;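 active = Z-score of -3 or lower, scaled per plate to the spread of control and sample wells; inactive = z-score above -3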;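 note: negative z-score means lost luminescence so less FERM oligomerization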
# MRP1 act: activates MRP-1; AID 799; 0.61% of 140,000 active; H69AR cells + doxorubicin, viability rescue, CellTiter-Glo; viability increase, % at 10 µM;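 active = viability gain under doxorubicin at or above a set limit, the compound median plus 3 SD, cut at about 4.7% in these data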;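 note: MRP-1 overexpressing cells given doxorubicin 25 µM after compound pretreatment; 18-22 h compound pretreatment then 72 h with doxorubicin before readout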
# MRP resist rev: compounds reversing MRP-mediated drug resistance; H69AR cells + 2 uM doxorubicin, CellTiter-Glo, 72 h; differential viability (reversal), % at 10 µM; 0.04% of 85,000 active; AID 602;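 active = viability drop by adding the cancer drug above about 55%, with treated viability meeting a 40% cutoff, limit read from the data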;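 note: larger differential means the compound sensitizes cells more to doxorubicin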
# Cav3 T inh: inhibitors of human Cav3.2 T-type calcium channel; Cav3.2-expressing cells, Fluo-4 calcium fluorescence FDSS; hits give low values; O95180; B-score at 10 µM; 4% of 100,000 active;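 active = single-dose well whose peak fluorescence ratio is a statistical outlier from its plate by either plate-standardised score or position-corrected B-score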
# CD11b adhes inh: CD11b/CD18-fibrinogen binding inhibition; K562 CD11b/CD18 adhesion to fibrinogen, ATPlite luminescence; Mn2+ added to activate the integrin; 0.54% of 93,000 active; P05107+P11215; inhibition, % at 10 µM;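 active = primary inhibition of 50% or more at 10 µM, then 40% or more on retest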
# Numbers stand for hits; – = inactive; · = no result shown.
SMILES,CD11b adhes enh,Pyk2 oligo antag,MRP1 act,MRP resist rev,Cav3 T inh,CD11b adhes inh
COc1ccc2c(c1)c(=O)oc1cc3oc(C)c(C)c3cc12,–,·,–,–,·,–
CC(C)(C)NC(=O)C1CCN(C(=O)c2ccc(-c3ccccc3)cc2)CC1,–,–,–,–,–,–
C=CCn1c(SCc2cccc3ccccc23)nnc1-c1cccnc1,–,–,–,–,–,–
O=C(C1CCC(Cn2c(=O)[nH]c3ccccc3c2=O)CC1)N1CCN(c2ccccc2)CC1 (stereo unspecified),·,·,–,–,·,·
COc1ccc(N(C(=O)c2ccco2)C(C(=O)NC2CCCC2)c2ccc(N(C)C)cc2)cc1 (stereo unspecified),–,–,–,–,-3.5,–
CSc1nc2[nH]ncc2c(=O)[nH]1,·,·,–,·,·,·
O=C(NC1CCCCC1)C(c1cccs1)N(Cc1cccs1)C(=O)c1ccco1 (stereo unspecified),–,–,–,–,-4.1,–
Cc1ccc(-n2nnnc2SCC(=O)Nc2ccccc2N2CCCCC2)cc1C,–,–,–,–,-4.09,–
COc1ccc(-n2c(COc3ccc(C)cc3)nnc2SCC(N)=O)cc1,–,–,–,–,–,–
CC(=O)NC(CCS(C)(=O)=O)C(=O)Nc1cccc(C)c1 (stereo unspecified),–,·,–,–,–,–
COc1ccc(NC(=S)NCCc2c[nH]c3ccccc23)c(OC)c1,·,·,–,·,·,·
CCOC(=O)c1cc(C#N)c(Oc2ccc(F)cc2)nc1-c1ccccc1,·,–,–,·,–,·
Nc1ncc(Br)cc1N=Cc1ccccc1,·,–,–,·,·,·
Cc1[nH]nc2c1C(c1ccc(-c3ccccc3C#N)o1)C(C#N)=C(N)O2 (stereo unspecified),–,–,–,–,-4.4,–
COc1cccc(/C=N/NC(=O)C(C)n2nc(C)c([N+](=O)[O-])c2C)c1O (stereo unspecified),·,·,9.0,·,·,·
COC(=O)C(C)N(C(=O)c1ccc(Cl)cc1)c1c(C)cccc1C (stereo unspecified),–,–,–,–,-6.6,–
CCOc1ccc(NC(=O)N2CCC(C(N)=O)(N3CCCCC3)CC2)cc1,·,–,–,·,–,·
COC(=O)c1ccc(C2/C(=C(/O)c3ccc(OC(C)C)cc3)C(=O)C(=O)N2c2cc(C)on2)cc1 (stereo unspecified),–,–,–,–,–,–
COCCn1nnnc1C(c1cccs1)N1CCN(c2cc(C)ccc2C)CC1 (stereo unspecified),–,–,–,–,-4.29,–
COC(=O)CC1C(C(=O)OC)ON2OC(C(=O)OC)C(C(=O)OC)C12 (stereo unspecified),·,·,–,·,·,·
CCCC(=O)NC(Nc1cc(C(F)(F)F)ccc1Cl)C(Cl)(Cl)Cl (stereo unspecified),–,–,–,·,–,–
COc1ccc(N2CCN(C(=O)CN(Cc3ccc(Cl)cc3)S(C)(=O)=O)CC2)cc1,–,–,–,–,-4.6,–
O=C(Nc1ccc(Cl)cc1)OCc1cncs1,–,–,–,–,–,–
O=C(Nc1cccc(C(F)(F)F)c1)C(SCCO)c1ccccc1 (stereo unspecified),–,–,–,·,·,–
CC(C)(C)N(Cc1ccccc1)C(=O)c1ccc2c(c1)OCCO2,–,–,–,–,-4.32,–
SMILES,CD11b adhes enh,Pyk2 oligo antag,MRP1 act,MRP resist rev,Cav3 T inh,CD11b adhes inh
Cc1cccc(NC(=O)C2(c3ccc([N+](=O)[O-])cc3)CCCC2)c1,·,–,–,·,-5.48,·
CCc1nnc(NC(=O)CSc2nnc(CSc3nc(C)cc(C)n3)n2C)s1,–,–,–,–,–,–
O=C(Nc1nnc(-c2ccccc2Cl)o1)c1ccc(S(=O)(=O)N2CCCCCC2)cc1,–,·,–,–,-7.14,–
CCNc1nc(NC(C)C)nc(N(C#N)CCOc2ccc(Cl)cc2Cl)n1,–,–,–,–,-9.44,–
CCOC(=O)c1c(-c2ccc(C)cc2)csc1NC(=O)C1CC=CCC1C(=O)O (stereo unspecified),·,–,–,·,·,·
C=CCNC(=O)c1onc(CSc2ccc(F)cc2)c1C(=O)NCCOC,–,·,–,·,–,60
CC1=C(C(=O)OC(C)C)C(c2cccc(F)c2)N2C(=O)C(C)SC2=N1 (stereo unspecified),–,–,5.3,–,–,–
COC(=O)CN1C(c2ccccc2)=Nc2ccc(Cl)cc2C1c1ccccc1 (stereo unspecified),–,-3,–,·,-6.7,–
O=C(OC[C@@H]1CCCN2CCCC[C@H]12)c1cc2ccccc2oc1=O,·,·,–,·,·,·
CC(C)CNC(=O)c1c(N)n(/N=C/c2ccccn2)c2nc3ccccc3nc12,–,–,5.1,–,–,–
CCOc1ccc(S(=O)(=O)Nc2ccc(F)cc2)c(C)c1C,–,–,–,–,-4.7,–
CCOC(=O)N1CCC2(CC1)C(C#N)=C(N)Oc1c2c(C)nn1-c1cccc(Cl)c1,–,–,–,–,–,88
CCCc1cc(C(=O)Cc2ccc(F)cc2)c(O)cc1O,–,–,–,–,–,95
O=C(CN1C(=O)c2ccccc2C1=O)Nc1cccc2cccnc12,–,·,–,–,-11,–
N#Cc1ccc(CSc2nnc(-c3ccccn3)n2-c2ccccc2)cc1,–,–,–,–,–,–
COc1cc(OC)c(C2Oc3nc(SC)nnc3-c3ccccc3N2C(C)=O)cc1OC (stereo unspecified),–,·,–,–,–,–
Cc1cc2nc(/N=C(\N)NC(=O)N3c4ccccc4Sc4ccccc43)nc(C)c2cc1C,·,·,12,·,·,·
CCC(C)(C)NC(=O)C(c1cccs1)N(CC1CCCO1)C(=O)Cn1nnc2ccccc21 (stereo unspecified),–,–,–,–,–,–
COc1ccc2c(c1)C(SCC(=O)NCCc1ccccc1)CC(C)(C)O2 (stereo unspecified),·,·,–,·,·,·
Cc1nc2c(-c3ccc(F)cc3)c(C)nn2c(C)c1CCC(=O)N1CCN(c2ccc(F)cc2)CC1,–,·,–,–,-6.2,–
CC(C)(C)OC(=O)COc1cc(OCC(=O)OC(C)(C)C)c2c(=O)cc(-c3ccccc3)oc2c1,–,–,–,·,-4,–
Cc1ccc(S(=O)(=O)/N=C2/NC(=O)/C(=C\c3ccco3)S2)cc1,–,–,–,·,·,–
CCOC(=O)c1c(-c2ccc(F)cc2)csc1NC(=O)c1c(-c2ccccc2)noc1C,–,·,7.5,·,·,–
Cc1ccc2oc(=O)n(Cc3ccccc3OC(C)C)c2c1,–,–,–,·,-6,–
O=C(CSc1nnc(-c2cc3ccccc3cc2O)n1Cc1ccco1)c1ccc(F)cc1,–,–,–,–,-4,–
SMILES,CD11b adhes enh,Pyk2 oligo antag,MRP1 act,MRP resist rev,Cav3 T inh,CD11b adhes inh
COc1ccc(C2c3c(n[nH]c3C)CC(C)(O)C2C(C)=O)cc1OC (stereo unspecified),–,–,–,–,–,–
Cc1[nH]c(C(=O)N2CCCCC2)c(C)c1C(=O)NC1CCCCC1,·,·,·,–,·,·
CCCn1c(=O)c2ccccc2n2c(SCC(=O)c3cc(C)n(CC4CCCO4)c3C)nnc12 (stereo unspecified),–,·,·,–,·,–
Cc1cc(C)c2cc(CN(Cc3ccco3)C(=O)NCc3ccccc3)c(=O)[nH]c2c1,–,–,–,–,-7.1,–
COc1ccccc1CCNCc1ccc(OC)c(OCc2ccccc2)c1,–,–,–,·,-4.76,–
COc1cc(C)c(C(=O)Oc2cc(C)c(C(=O)O)c(O)c2C)c(OC)c1C,·,·,·,·,-4.36,·
